High-throughput results (PubChem)
These entries were drawn from the full list.
LmPK activator – boosts Leishmania mexicana pyruvate kinase activity. AID 1722. 290,000 tested, under 10 active. activity change, negative = inhibition, % at 57.5 µM. purified LmPK, Kinase-Glo ATP luminescence, 1 h. Q27686; calls by dose curve
Target sequence (Q27686 whole entry, looked up): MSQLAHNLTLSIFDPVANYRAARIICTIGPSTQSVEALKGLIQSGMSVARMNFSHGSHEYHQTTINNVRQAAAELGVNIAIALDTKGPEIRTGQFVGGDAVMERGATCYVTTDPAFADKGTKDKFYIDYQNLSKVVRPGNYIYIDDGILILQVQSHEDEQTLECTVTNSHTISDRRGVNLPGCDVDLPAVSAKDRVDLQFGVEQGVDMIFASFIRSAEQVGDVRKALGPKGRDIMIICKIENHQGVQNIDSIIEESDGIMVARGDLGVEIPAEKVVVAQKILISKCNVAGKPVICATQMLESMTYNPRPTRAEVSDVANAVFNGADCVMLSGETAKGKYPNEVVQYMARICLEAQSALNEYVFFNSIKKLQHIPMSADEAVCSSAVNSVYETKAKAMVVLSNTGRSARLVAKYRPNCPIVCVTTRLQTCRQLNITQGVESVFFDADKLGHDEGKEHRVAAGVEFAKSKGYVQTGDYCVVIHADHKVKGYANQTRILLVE
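Purified L. mexicana pyruvate kinase (0.1 nM) with 0.5 mM PEP and 0.1 mM ADP in pH 7.2 imidazole buffer, 1 h at RT. ATP formed measured by Kinase-Glo luminescence; normalized to uninhibited and no-enzyme wells.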
An asterisk follows results filed as active.

SMILES | LmPK activator
Cc1ccc(-c2c[nH]c(=S)n2-c2ccccc2F)cc1 | -33
COc1cc(-c2n[nH]c(=S)n2-c2cc(C(F)(F)F)ccc2Cl)cc(OC)c1OC | -40
COc1ccc(-c2n[nH]c(=S)n2-c2ccc(Br)cc2)cc1OC | -74
O=C(O)C1Nc2c(O)cc(Cl)c([N+](=O)[O-])c2C2C=CCC12 (configuration not stated) | -31
O=C1C=CC(=O)C(C2=C3C(=O)N(CCc4ccccc4)CC(=O)N3CCC2)=C1 | -42
CCCCOc1ccc(Nc2cc(Cl)ccc2C(=O)O)cn1 | -35
C/C(=N\Nc1ncc(Cl)cc1Cl)c1ccccn1 | -40
Cc1ccnc(NC(=O)c2cc3ccccc3oc2=O)c1 | -81
O=C(Nc1ccccc1F)N(CCCN1CCOCC1)Cc1cc2cc3c(cc2[nH]c1=O)OCCO3 | -36
COc1ccc(OC)c(S(=O)(=O)ON2C(=O)c3ccccc3C2=O)c1 | -59
CC(C)(C)c1ccc(-c2n[nH]c(=S)n2-c2ccccc2)cc1 | -39
CC1(C)CCN2CCC(C)(C)c3c(O)ccc1c32 | -57
N/C(=N\OC(=O)c1ccc(Cl)cc1)c1nonc1N | -100
CCc1c(C)c(C#N)c2[nH]c3ccccc3n2c1=S | -60
O=C(O)c1ccc(-n2cc(-c3cc4ccccc4oc3=O)[nH]c2=S)cc1 | -57
COC(=O)c1ccc(-c2nc3ccccc3[nH]2)cc1 | -54
O=C(Nc1ccc(C(=O)N2CCCCC2)cc1)C1=CSCCO1 | -46
Cc1cc(/C(N)=N/OC(=O)c2ccccc2Cl)no1 | -71
CCn1cc(C(=O)O)c(=O)c2cc(F)c(N3CCN(C(=S)NC(=O)c4ccc(F)c(F)c4)CC3)cc21 | -45
Cc1cc(C(=O)Nc2ccccc2)oc1C | -63
CCCn1nnc(NC(=S)NC(=O)c2cccs2)n1 | -70
Cn1c(=O)c2c([nH]c(=S)n2Cc2ccc(Cl)cc2)n(C)c1=O | -33
Cc1occc1C(=O)N/N=C/C(Br)=C\c1ccccc1 | -47
Cc1ccc(S(=O)(=O)Nc2c(Cl)c(Cl)c(O)c3ccccc23)cc1 | -76
Cc1ccccc1/C(N)=N/OC(=O)c1cccs1 | -54
SMILES | LmPK activator
CSc1nc(O)c(N=Nc2ccc(F)cc2F)c(=O)[nH]1 | -78
S=c1[nH]nc(-c2cc3ccccc3o2)n1Cc1ccccc1 | -61
COc1ccc(/C=N/NC(=O)c2[nH]ncc2Br)c(OC)c1 | -59
COc1c(Cl)cccc1-c1cn2ccccc2n1 | -69
Cc1ccc(O)c(-n2nc3ccccc3n2)c1 | -46
Cc1ccc(C2CC2c2n[nH]c(=S)n2-c2cccc(Cl)c2)cc1 (configuration not stated) | -47
Cc1cc(C)c(S(=O)(=O)/N=C2/C=C(Sc3ncn[nH]3)C(=O)c3ccccc32)cc1C | -63
c1ccc(-c2nc(-c3nccc4ccccc34)oc2-c2ccccc2)cc1 | -30
Cc1ccc(S(=O)(=O)N2C(=O)[C@@H]3Cc4ccccc4CN3C2=O)cc1 | -36
O=C(NC(=O)c1ccccc1O)c1ccc2c(c1)CCO2 | -41
CCOC(=O)c1c(N2C(=O)C=CC2=O)sc(C)c1C | -37
C/C(=N\OC(=O)c1ccccc1F)c1nccs1 | -44
COc1cc(N2C(=O)C=CC2=O)c(OC)cc1Cl | -61
Cc1cccc(C(=O)n2c(=S)nc3ccccn32)c1 | -99
O=S(=O)(Nc1ccc(O)c(NS(=O)(=O)c2ccccc2)c1)c1ccccc1 | -69
Cc1nc(NC(=O)c2cccs2)ccc1Br | -42
COCCNC(=O)/C(C#N)=C/c1ccc(OCC(=O)NC2CCCCC2)cc1 | -60
O=C(Nc1cccc(O)c1)c1cc(-c2ccco2)on1 | -31
O=[N+]([O-])c1ccc(OCc2n[nH]c(=S)n2-c2ccccc2)cc1 | -30
N#CCSc1ccc(-c2nc3ccccc3[nH]2)cn1 | -69
COc1ccc2oc(C(=O)NCCN3CCOCC3)c(C)c2c1OC | -36
CCCn1c(CCc2ccccc2)n[nH]c1=S | -49
CC(/C=C/c1ccc(O)cc1)=N/O | -35
O=C(N=Nc1ccc(NOC(=O)c2ccccc2Br)cc1)c1ccccc1O | -50
COc1cccc(NC(=O)Nc2ccccc2C(N)=O)c1 | -52
SMILES | LmPK activator
CC(=O)Oc1ccc(OC(C)=O)c(SCCCCCN2CCOCC2)c1 | -56
COc1ccc(-c2n[nH]c(=S)n2-c2ccccc2C)cc1OC | -32
[O-][n+]1c2ccccc2[n+]([O-])c2cc(O)ccc21 | -38
Oc1c(Cl)cc(Cl)cc1C=Nc1cc(C(F)(F)F)ccc1N1CCc2ccccc2C1 | -68
CN(C(=O)c1cccc(Nc2ccc(-c3ccc4c(c3)OCCO4)nn2)c1)C1CCCCC1 | -41
COc1ccc(-c2nc3nc(C)cc(C)n3n2)cc1 | -34
CCOc1ccc(N=Nc2c(N)[nH][nH]c2=O)cc1 | -46
Cc1ccc(-n2c(CCc3ccccc3)n[nH]c2=S)cc1C | -82
COCC(=O)Nc1cc(C(=O)Nc2ccccc2)ccc1Cl | -51
Cc1ccsc1C(=O)Nc1nc2ccccc2[nH]1 | -86
COC(=O)c1cnc(SCC(=O)c2ccccc2)n1C | -40
C=CCOc1ccc(C=Nc2ccc(C)c(Cl)c2)c(O)c1 | -35
CC(C)OC(=O)Nc1ccc2c(c1)N(C(=O)N1CCN(C)CC1)c1ccccc1CC2 | -47
COc1ccc(-c2nc3ccccn3c2Cl)cc1 | -39
CC(=O)c1ccc(/C=C/c2nc3ccccc3n2C)o1 | -35
Brc1ccc(N=Nc2ccc3ccccc3n2)cc1 | -88
